Test results as given in the supplement of paper PMC6555819.

Experiments:
Assay in all cases: PBM binding z-score (relative to random genomic background probes); higher = stronger binding; sequences stand for … in GC…GCGATTGACAGCGTAGAATGAAGG
[1] = test system: FXR:RXRa (NR concentration 270 nM, RXRa partner concentration 90 nM)
Method in brief: (§1)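 Random background probes are the reference for binding z-scores. These scores derive from regression-normalized fluorescence on custom Agilent 4×180K protein-binding microarrays incubated 1 h with ligand-free nuclear receptor dimers. Binding was detected with antibodies against each partner (one per run).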

[2] = test system: LXRa:RXRa (NR concentration 270 nM, RXRa partner concentration 90 nM)
Method in brief: as §1

[3] = test system: LXRa homodimer (NR concentration 270 nM)
Method in brief: as §1

[4] = test system: LXRb:RXRa (NR concentration 270 nM, RXRa partner concentration 90 nM)
Method in brief: as §1

[5] = test system: LXRb homodimer (NR concentration 270 nM)
Method in brief: as §1

[6] = test system: PPARa:RXRa (NR concentration 270 nM, RXRa partner concentration 90 nM)
Method in brief: as §1

[7] = test system: PPARg:RXRa (NR concentration 180 nM, RXRa partner concentration 90 nM)
Method in brief: as §1

[8] = test system: PPARg:RXRa 270nM:90nM, anti-RXR (NR concentration 270 nM, RXRa partner concentration 90 nM)
Method in brief: as §1

[9] = test system: PPARg:RXRa 30nM:10nM, anti-RXR (NR concentration 30 nM, RXRa partner concentration 10 nM)
Method in brief: as §1

[10] = test system: PPARg:RXRa 90nM:30nM, anti-RXR (NR concentration 90 nM, RXRa partner concentration 30 nM)
Method in brief: as §1

[11] = test system: PPARg:RXRa DBDmut IVT, anti-RXR (DBD mutation: RXRa K156A/R161A, NR concentration 270 nM, RXRa partner concentration 90 nM)
Method in brief: as §1

[12] = test system: PPARg:RXRa IVT, anti-PPARg (NR concentration 270 nM, RXRa partner concentration 90 nM)
Method in brief: as §1

[13] = test system: PPARg DBDmut:RXRa IVT, anti-PPARg (DBD mutation: PPARg1 K132A/R137A, NR concentration 270 nM, RXRa partner concentration 90 nM)
Method in brief: as §1

[14] = test system: PPARg DBDmut IVT, anti-PPARg (DBD mutation: PPARg1 K132A/R137A, NR concentration 270 nM)
Method in brief: as §1

[15] = test system: PPARg homodimer (NR concentration 180 nM)
Method in brief: as §1

[16] = test system: PXR:RXRa (NR concentration 270 nM, RXRa partner concentration 90 nM)
Method in brief: as §1

[17] = test system: PXR homodimer (NR concentration 270 nM)
Method in brief: as §1

[18] = test system: RARa:RXR (NR concentration 270 nM, RXRa partner concentration 90 nM)
Method in brief: as §1

[19] = test system: RARa homodimer (NR concentration 270 nM)
Method in brief: as §1

[20] = test system: RARb:RXRa (NR concentration 270 nM, RXRa partner concentration 90 nM)
Method in brief: as §1

| Sequence | PBM binding z-score [1] | PBM binding z-score [2] | PBM binding z-score [3] | PBM binding z-score [4] | PBM binding z-score [5] | PBM binding z-score [6] | PBM binding z-score [7] | PBM binding z-score [8] | PBM binding z-score [9] | PBM binding z-score [10] | PBM binding z-score [11] | PBM binding z-score [12] | PBM binding z-score [13] | PBM binding z-score [14] | PBM binding z-score [15] | PBM binding z-score [16] | PBM binding z-score [17] | PBM binding z-score [18] | PBM binding z-score [19] | PBM binding z-score [20] |
| --- | --- | --- | --- | --- | --- | --- | --- | --- | --- | --- | --- | --- | --- | --- | --- | --- | --- | --- | --- | --- |
| GCTATTAGTTGAAAGGGCAAACGAATGATTCTCG | 0.733 | 0.93 | 0.494 | 1.13 | -0.0679 | 2.7 | 2.92 | 4.48 | 2.73 | 4.34 | 0.582 | 1.18 | 0.0539 | 0.507 | 1.19 | 0.938 | 0.57 | 1.52 | 1.28 | 2.04 |
| ATCGAAAGGACGAGGTGAGTATAGAGAAAGGGAA | 0.588 | 0.168 | -0.177 | -0.191 | -0.00522 | 0.0333 | 0.589 | -0.152 | 0.508 | 0.313 | 0.186 | 0.649 | 0.713 | 0.658 | 0.139 | -0.25 | 0.286 | 0.04 | 0.504 | 1.31 |
| ATATGCAGGTTAGCTGGGGTCATTCAGACTAGGC | 4.95 | 5.96 | 3.01 | 4.92 | 0.363 | 4.7 | 2.52 | 3.4 | 0.768 | 2.26 | 2.79 | 2.76 | 0.943 | 1.03 | 1.18 | 6.31 | 2.68 | 5.26 | 0.349 | 3.15 |
| TCATATAGGTAAACAGCTGAAAGTCCGTAAGTTA | 1.09 | 0.759 | 0.185 | 0.758 | -0.215 | 1.37 | 0.75 | 2.36 | 3.9 | 3.19 | 3.93 | 2.25 | 1.07 | 0.733 | 0.646 | 0.928 | 0.555 | 1.19 | 0.977 | 0.471 |
| CGTCCAAGGTCAGCAGGTCAGGGAAAGCGACGTG | 5.75 | 3.75 | 0.358 | 3.11 | -0.252 | 4.79 | 4.23 | 4.7 | 1.38 | 3.21 | 3.07 | 3.53 | -0.625 | -0.856 | 4.09 | 3.83 | 0.492 | 5.33 | 1.3 | 5.27 |
| CGTCCAAAGTCAGCAGGTCAGTGAAAGCGACGTG | 0.237 | 0.521 | 0.0163 | 0.578 | -0.765 | 1.24 | -0.0107 | 0.0351 | -0.634 | -0.432 | 0.261 | 0.191 | -0.441 | -1.08 | 0.985 | 0.594 | -0.2 | 0.951 | -0.229 | 2.05 |
| GCGACTAGGGCATCAGCAGGTTACCATAACTTAA | -0.0195 | -0.0261 | -0.362 | -0.000126 | -0.683 | 0.802 | 1.41 | 1.17 | -0.0852 | 0.611 | 4.76 | 3.7 | -0.562 | -0.523 | 0.128 | -0.0606 | -0.519 | 0.482 | -0.519 | 1.13 |
